Screening data from PubChem BioAssay.
HT1080 IDH1KD tx: kills HT-1080 cells with IDH1 knockdown; HT-1080 IDH1 knockdown viability, ATP luminescence, 48 h; 360,000 tested, 2% active; Potency, µM (titrated, usually from 46.1 µM), for inactives: at the highest dose activity, negative = toxicity, most hits filed as cytotoxic;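 further: potency means the concentration at half of the fitted maximal effect; 0% = DMSO wells and -100% = cell-free medium wells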
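Viability of IDH1-knockdown HT-1080 fibrosarcoma cells was assessed by CellTiter-Glo after 48 h at 37 °C with titrated compound; concentration-effect curves were classified by fit quality and response size.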
IL1B secr inh: inflammasome signaling inhibition, IL-1 beta readout | THP-1 LPS/ATP IL-1B secretion, AlphaLISA, 16 h; stronger effect = lower value | activity change, % at 57.5 µM | 360,000 tested, 4.7% active; in the data active means activity change below about -50%; inconclusive means mostly about -30% to -49%
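Secreted IL-1B measured by AlphaLISA bead assay after 16 h compound exposure of THP-1 cells; compounds (final up to 57.5 uM) added 1 h before LPS (250 ng/mL) and ATP (1.25 mM) stimulation; lower signal means less secretion.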
TDP1 cell CPT: DT40-hTDP1 cell growth loss with CPT. chicken DT40 Tdp1-/-;hTDP1 cells + 20 nM CPT, ATP luminescence, 48 h. Potency, µM (doses to about 46.2 µM), for the others: top-dose activity change, negative = growth inhibition, most hits filed as inhibitors. 420,000 tested, 12% active. AID 686979; further: potency means the concentration at half of the fitted maximal effect; nearly all actives have a fitted effect of over 55% in size
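Cell growth measured by CellTiter-Glo luminescence after a minimum 48 h, 37 C compound exposure with 20 nM CPT in Tdp1-knockout DT40 cells stably expressing hTDP1, seeded 400/well; qHTS titration format.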
TDP1 cell noCPT: qHTS for Inhibitors of human tyrosyl-DNA phosphodiesterase 1 (TDP1): qHTS in cells in absence of CPT; DT40 Tdp1-/- hTDP1 cells, no CPT, ATP luminescence, 48 h; Potency, µM (highest dose often 46.2 µM), inactives show at the highest dose activity change, negative = growth inhibition, actives largely listed as inhibitors; 420,000 tested, 15% active; further: potency means the concentration at half of the fitted maximal effect; nearly all actives have a fitted effect of over 55% in size
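A cellular qHTS used chicken DT40 cells lacking endogenous Tdp1 but carrying stably transfected human TDP1. Compounds were applied without camptothecin, and cell growth kinetics were judged by ATP-dependent luminescence after ≥48 hr.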
12-LOX inh: ALOX12 (human) lipoxygenase inhibition; Potency, µM (top dose mostly 108 µM), inactives show top-dose activity change, negative = inhibition, usual class: inhibitors; 580,000 tested, 1.1% active; purified 12hLO, xylenol orange hydroperoxide absorbance; P18054; AID 1671190; further: potency means the concentration at half of the fitted maximal effect
Target sequence (P18054 whole entry, looked up): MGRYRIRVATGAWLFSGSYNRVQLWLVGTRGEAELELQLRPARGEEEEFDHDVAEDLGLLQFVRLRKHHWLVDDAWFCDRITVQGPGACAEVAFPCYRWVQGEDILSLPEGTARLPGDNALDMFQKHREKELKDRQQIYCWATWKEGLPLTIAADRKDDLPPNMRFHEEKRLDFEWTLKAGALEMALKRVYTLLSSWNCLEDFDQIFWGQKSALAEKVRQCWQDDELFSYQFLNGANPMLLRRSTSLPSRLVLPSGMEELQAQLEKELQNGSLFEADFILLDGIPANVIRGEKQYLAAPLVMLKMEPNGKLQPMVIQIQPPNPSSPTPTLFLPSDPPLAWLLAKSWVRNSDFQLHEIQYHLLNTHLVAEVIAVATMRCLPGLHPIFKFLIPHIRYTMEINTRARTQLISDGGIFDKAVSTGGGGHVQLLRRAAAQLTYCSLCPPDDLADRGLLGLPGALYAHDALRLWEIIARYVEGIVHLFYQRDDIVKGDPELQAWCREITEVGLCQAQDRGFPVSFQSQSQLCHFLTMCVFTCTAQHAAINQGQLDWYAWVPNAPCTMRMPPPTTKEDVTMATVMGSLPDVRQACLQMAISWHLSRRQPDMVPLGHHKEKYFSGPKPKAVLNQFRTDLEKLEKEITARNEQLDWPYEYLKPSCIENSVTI
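Hydroperoxide product was detected by ferrous iron/xylenol orange as the 573 to 405 nm absorbance ratio. Arachidonic acid at 40 uM (final) was turned over for 30 min at room temperature by 150 nM human 12hLO, pH 7.0 Hepes buffer, after 15 min compound preincubation.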
HT1080-NT tox: kills 2HG-producing HT-1080-NT fibrosarcoma cells | HT-1080-NT fibrosarcoma viability, CellTiter-Glo ATP luminescence, 48 h | Potency, µM (titrated, usually from 46.1 µM), without a hit: at the highest dose activity, negative = less viability, usual class: cytotoxic | 360,000 tested, 1.6% active;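 further: NT is the 2HG producing partner of a matched IDH1 knockdown line; potency means the concentration at half of the fitted maximal effect; 0% = DMSO-treated cells and -100% = media-only wells without cells; nearly all actives have a fitted effect of over 55% in size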
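Fibrosarcoma NT cells, 750 per well in 5% FBS RPMI, were exposed to compound for 48 hours. Viability: CellTiter-Glo luminescence.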
The depositor's hits bear a star; ? = inconclusive; . = no result given. The full list was thinned out, with hits kept by preference. Unless noted, the call rests on the fitted dose curve; in most records, active means well fitted curve in the direction sought with a large enough effect; inconclusive means small, poorly fitted or top-dose-only effect, or another doubt; inactive means no such curve, though single readings can be large; an effect the other way counts as inactive or inconclusive. Unless noted, on the % scale 0 is the no-effect control and ±100 the full control effect.

SMILES	HT1080 IDH1KD tx	IL1B secr inh	TDP1 cell CPT	TDP1 cell noCPT	12-LOX inh	HT1080-NT tox
Cc1onc(-c2ccccc2Cl)c1C(=O)N(C)Cc1ccccc1	-9.4%	0.0	?	?	-6.0%	5.7%
Nc1nc(N)c2cc(S(=O)(=O)c3cccc(C(F)(F)F)c3)ccc2n1	10.3µM*	21.3	3.66µM*	0.92µM*	-12.7%	13µM*
CC(C)(C)OC(=O)NCCCCCNC(=O)c1[nH]cnc1C(=O)Nc1cccc(Cl)c1	17.2%	-9.2	?	?	-14.2%	10.8%
CC(C)(O)C#Cc1ccc(N2C(c3ccsc3)=Cc3ccc(F)cc3C2c2c[nH]c3ccc(C#N)cc23)cc1 (stereo not drawn)	23.1µM*	-17.5	5.17µM*	?	?	?
O=S(=O)(Nc1ccc2cn[nH]c2c1)c1ccc(Cl)cc1C(F)(F)F	.	.	.	.	-28.5%	.
Cn1c(N)c(C(=O)COC(=O)c2ccccc2C(=O)c2ccc(Cl)cc2)c(=O)n(C)c1=O	?	?	?	14.6µM*	15.5%	?
CCN1C(=O)C(CC(=O)Nc2ccc(F)cc2)N(CCCN2CCN(c3ccc(F)cc3)CC2)C1=S (stereo not drawn)	?	?	14.6µM*	14.6µM*	12.1%	29.1µM*
CCCSc1ncc(Cl)c(C(=O)Nc2sc3c(c2C(=O)NCCCOC)CCCC3)n1	.	.	12.6µM*	11.2µM*	.	.
N#CC1=C(N)Oc2c(c(=O)[nH]c3ccccc23)C1c1cccc(Cl)c1Cl (stereo not drawn)	.	.	.	.	40.4%	.
CC(=O)Oc1ccc(Cn2c(C)c(C(=O)NCc3ccc4c(c3)OCCO4)sc2=O)cc1	-16.3%	18.6	?	16.4µM*	21.0%	-16.6%
COc1cc2c(cc1OC)-c1c(c(C(=O)N3CCCC3)nn1-c1ccccc1F)C2	.	.	.	.	-7.8%	.
COc1ccc(C#Cc2ccc3c(=O)c4ccccc4n(C)c3c2)cc1	2.8%	33.7	?	18.4µM*	.	1.3%
NNC(=O)c1nc[nH]c1C(=O)Nc1ccccc1[N+](=O)[O-]	-10.2%	17.6	1.2%	?	-4.2%	-25.2%
c1ccc(-c2noc(-c3ccno3)n2)nc1	5.1%	40.2	2.3%	-2.1%	170.7%	6.8%
COC(=O)c1ccccc1NS(C)(=O)=O	17.2%	6.9	5.7%	-4.8%	16.7%	14.8%
COCCNc1c2c(nc3c(-c4ccccc4)c(C)nn13)CCCC2	?	-23.9	15.8µM*	?	21.2%	?
CCCCC1=CC2=C(c3ccco3)C(=O)C(C)(OC(=O)c3ccc(OC)cc3)C(=O)C2=CN1CCCOC(C)C (stereo not drawn)	0.0%	-14.4	5.17µM*	6.51µM*	?	1.8%
COc1ccc(S(=O)(=O)CCC(=O)N2CCN(c3ccc(F)cc3)CC2)cc1	6.3%	-1.5	20.6µM*	25.9µM*	-2.9%	16.2%
O=C(Nc1ncccc1O)c1ccc2c(c1)OCCO2	-3.0%	11.5	23.1µM*	14.6µM*	-0.5%	-8.6%
CCn1cc(Br)c(C(=O)Nc2cc(C(F)(F)F)ccc2Cl)n1	.	.	.	.	45.3%	.
Cc1onc(-c2ccccc2)c1C(=O)OCc1nnc(-c2ccc([N+](=O)[O-])cc2)o1	-3.8%	-13.0	?	?	9.2%	2.2%
Cc1noc(C)c1C(=O)OCC(=O)c1c(N)n(CC(C)C)c(=O)n(C)c1=O	1.7%	0.9	18.4µM*	?	-13.9%	1.7%
CC(C)c1ccccc1OCC(=O)NC1CCc2ccccc21 (stereo not drawn)	.	.	.	.	-11.3%	.
Cc1cc(NCc2ccccc2)n2ncnc2n1	1.6%	22.7	?	11.6µM*	0.4%	2.3%
CCOC(=O)c1[nH]c(C)c(C(=O)c2cc(F)ccc2F)c1C	0.447µM*	53.5	0.82µM*	0.82µM*	-11.2%	0.708µM*
SMILES	HT1080 IDH1KD tx	IL1B secr inh	TDP1 cell CPT	TDP1 cell noCPT	12-LOX inh	HT1080-NT tox
CC(=O)Nc1ccc(S(=O)(=O)NCc2cccnc2)cc1	28.1%	24.5	3.26µM*	?	-11.1%	21.5%
CC(=O)Nc1cc(-c2cccc(C)c2)cn2c(-c3ccc(S(C)(=O)=O)cc3)cnc12	-25.3%	-57.4*	14.6µM*	11.6µM*	-14.5%	-7.7%
Cc1ccc(OCCN2CCN(c3ncnc4sc(C)c(C)c34)CC2)cc1	-26.2%	?	3.66µM*	3.66µM*	?	-21.3%
CCOc1ccc(-c2ccc(/C=C3/C(=N)N4C=CSC4=NC3=O)o2)c([N+](=O)[O-])c1	-2.8%	7.2	20.6µM*	?	-9.4%	1.6%
CCC1(C(=O)NCc2ccc(N3CCC(C)CC3)cc2)CCCCC(=O)N1 (stereo not drawn)	.	.	.	.	16.8%	.
CCOc1ccc(NC(=O)CN(C)C(=O)c2cn(-c3ccc(C)cc3)nc2-c2cccc(OC)c2)cc1OCC	-2.0%	-3.5	?	?	1.8%	-4.2%
COc1ccccc1C1c2c(-c3ccc(C)cc3)n[nH]c(=O)c2Nc2nnnn21 (stereo not drawn)	.	.	.	.	-4.0%	.
CN1CCCCC1CCN1c2ccccc2Sc2ccc(S(C)=O)cc21 (stereo not drawn)	?	-51.8*	?	?	?	?
Cc1cccc(NC(=O)c2sc3nc(C)nc(N4CCOCC4)c3c2C)c1	3.3%	?	-29.0%	?	-8.3%	0.9%
COc1cc(-c2nc3ccccn3c2NCC2CCCO2)ccc1O (stereo not drawn)	-5.9%	-2.6	?	?	-9.6%	5.7%
O=C(NCCC1CCCO1)c1cc(-c2ccncc2)nc2ccccc12 (stereo not drawn)	.	.	.	.	10.1%	.
